Assay results as given in PMC4336329 (PLoS ONE, 2015).
Hit rate of the full screen: of about 310,000 compounds, about 14,000 (4.5%) showed an effect of 50% or more. Effects have a minus sign here. For the sample, strong results were picked, then their nearest neighbours and some compounds at random.

molecular target: human ether-à-go-go-related gene (hERG) potassium channel (human, UniProt Q12809); assay: primary screen, population patch clamp on CHO cells stably expressing hERG; higher = less effect of the substance
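Further: peak tail current of the secondary pulse compared with the same well before compound.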

human ether-à-go-go-related gene (hERG) potassium channel, sequence (Q12809 whole entry, looked up): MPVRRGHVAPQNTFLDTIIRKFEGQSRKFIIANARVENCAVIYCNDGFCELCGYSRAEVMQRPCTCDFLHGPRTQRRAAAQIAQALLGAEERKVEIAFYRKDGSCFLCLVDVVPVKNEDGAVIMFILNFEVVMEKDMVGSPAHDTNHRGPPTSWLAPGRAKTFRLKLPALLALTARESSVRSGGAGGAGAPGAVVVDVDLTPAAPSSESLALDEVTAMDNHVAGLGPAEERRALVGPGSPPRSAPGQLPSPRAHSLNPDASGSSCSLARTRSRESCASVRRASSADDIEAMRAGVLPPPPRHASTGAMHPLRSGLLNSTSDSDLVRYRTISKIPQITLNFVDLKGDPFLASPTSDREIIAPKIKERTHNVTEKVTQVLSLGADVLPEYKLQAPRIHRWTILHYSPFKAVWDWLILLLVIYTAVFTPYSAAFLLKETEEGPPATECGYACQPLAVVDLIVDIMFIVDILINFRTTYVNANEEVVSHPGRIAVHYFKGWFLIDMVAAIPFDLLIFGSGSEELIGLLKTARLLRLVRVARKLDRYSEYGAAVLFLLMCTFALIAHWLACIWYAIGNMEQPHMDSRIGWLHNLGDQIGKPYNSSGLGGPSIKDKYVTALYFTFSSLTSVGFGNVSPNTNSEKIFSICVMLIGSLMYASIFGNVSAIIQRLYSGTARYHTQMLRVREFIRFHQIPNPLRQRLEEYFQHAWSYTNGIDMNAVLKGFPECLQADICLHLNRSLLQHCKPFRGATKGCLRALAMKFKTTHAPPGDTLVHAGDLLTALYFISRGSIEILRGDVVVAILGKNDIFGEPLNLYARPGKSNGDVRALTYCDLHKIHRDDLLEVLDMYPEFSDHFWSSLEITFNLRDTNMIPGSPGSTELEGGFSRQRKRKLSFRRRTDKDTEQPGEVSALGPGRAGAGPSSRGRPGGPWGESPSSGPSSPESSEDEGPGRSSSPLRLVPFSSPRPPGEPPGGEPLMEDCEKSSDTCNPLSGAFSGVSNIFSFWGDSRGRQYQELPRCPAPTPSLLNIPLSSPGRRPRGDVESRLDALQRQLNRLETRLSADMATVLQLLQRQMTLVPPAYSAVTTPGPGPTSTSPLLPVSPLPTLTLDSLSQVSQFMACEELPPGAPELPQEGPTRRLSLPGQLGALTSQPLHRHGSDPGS

| Structure (SMILES) | hERG current change (%, negative = inhibition) at 10uM [%] |
| --- | --- |
| CCN(CC)CCOC(=O)c1ccc(NC(=O)/C=C/c2cccs2)cc1.Cl | -76.3 |
| COc1cccc(/C(O)=C2/C(=O)C(=O)N(Cc3ccco3)C2c2ccncc2)c1 (centres unmarked) | 15.2 |
| CNC(=O)NC(=O)COC(=O)CCCOc1ccc(OC)cc1 | 20.5 |
| CSc1cccc(NC(=O)/C=C/c2ccco2)c1 | 1.51 |
| Cc1cc(C(=O)Nc2nc3c(s2)CCCC3)no1 | -16.8 |
| Cc1cc(Cl)ccc1OCCCC(=O)N1CCOCC1 | -25 |
| Cc1ccc(-c2nnc(SCC(=O)Nc3ccccc3F)o2)cc1 | 6.53 |
| Cc1cc(=O)n2nc(N3CCC(C(=O)NCc4ccccc4)CC3)sc2n1 | -3.68 |
| C=CCCC(=O)NC1CC(C)(C)Cc2c1cnn2-c1ccc(OC)cc1 (centres unmarked) | -46 |
| CCOc1ccc(N2C(=O)CC(N3CCN(C(=O)c4ccco4)CC3)C2=O)cc1 (centres unmarked) | -9.91 |
| CC(=O)c1sc(NC(=O)c2oc3ccc(F)cc3c2C)nc1C | 0.318 |
| COc1ccc(N2CCN(C(=O)c3ccc(Br)cc3)CC2)c([N+](=O)[O-])c1 | -72.3 |
| CC1(C)Cc2c(C#N)c(N3CCOCC3)nc(-c3ccccc3)c2CO1 | -12.1 |
| COc1ccc(-c2[nH]ncc2CN2CCC(OCc3ccccn3)CC2)c(F)c1 | -31.1 |
| c1ccc(Oc2cccc(OCCn3cncn3)c2)cc1 | -12.7 |
| COC(=O)c1cc(S(=O)(=O)NCCc2ccc(Cl)cc2)c[nH]1 | -3.4 |
| O=C(Nc1ccccn1)C(F)(F)C(F)(F)C(F)(F)C(F)(F)C(=O)Nc1ccccn1 | -18 |
| CCOc1ccc(NC(=O)c2ccc(CN3CCc4ccccc4C3)cc2)cc1 | 0.805 |
| CC(=O)N1CCN(c2ccc([N+](=O)[O-])cc2)CC1 | -55.9 |
| COc1ccc(CCNC(=O)C/C(C)=N/NC(=O)C2CCCCC2)cc1OC | 8.79 |
| CCc1noc(C)c1C(=O)Nc1nnc(C(CC)CC)s1 | -16.9 |
| COC(=O)[C@@]1(Cc2ccc(F)cc2)[C@H]2c3cc(C(=O)N(C)C)n(CCc4ccccn4)c3C[C@H]2CN1C(=O)c1ccccc1 | -64.8 |

| Structure (SMILES) | hERG current change (%, negative = inhibition) at 10uM [%] |
| --- | --- |
| COC(=O)c1sccc1NC(=S)N1CCCC(C)C1 (centres unmarked) | 14.6 |
| Cn1c2c(c(=O)[nH]c1=O)C(c1ccc(O)cc1)C1=C(N2)c2ccccc2C1=O (centres unmarked) | -5.73 |
| COc1ccc(C2=CC(=O)C[C@H](c3ccc(F)cc3)C2)cc1F | -16.5 |
| C=CCN=C1CC(C)(C)CC(=O)/C1=C(\O)CCCN1C(=O)c2ccccc2C1=O | -23.5 |
| COC(=O)C1=C(C)N(CCCC(=O)O)C(=O)NC1c1cccc2ccccc12 (centres unmarked) | 5.92 |
| CCC(C)CCN1C(N(C)C)=NC[C@@H]1CC(C)C (some centres unmarked) | -11 |
| O=C(Cn1c(=O)n(Cc2ccc3c(c2)OCO3)c(=O)c2ccccc21)N1CCCc2ccccc21 | 4.46 |
| c1ccc(Cn2nnnc2C(c2ccccc2)N2CCN(c3nc4ccccc4s3)CC2)cc1 (centres unmarked) | -11.7 |
| S=c1[nH]c2ccccc2n1CCOc1ccccc1 | 8.28 |
| O=C(Nc1ccc(Cl)cc1)Nc1cccnc1 | -50.7 |
| O=C(CSc1nc2c(sc3ccccc32)c(=O)n1CCCN1CCCC1)NCc1ccccc1 | -80.8 |
| O=C(c1ccco1)N1CCN(C(c2ccc(Cl)cc2)c2nnnn2Cc2ccccc2)CC1 (centres unmarked) | -68.2 |
| O=C(Nc1ccccc1N1CCCC1)c1ccco1 | 6.36 |
| Cc1ccc(-n2c(O)c(C=NC3CCS(=O)(=O)C3)c3ccccc3c2=O)c(C)c1 (centres unmarked) | -0.346 |
| CCN(CC)CCN(Cc1cc2cc(C)ccc2[nH]c1=O)C(=S)NCc1ccco1 | -43.4 |
| O=C(CSc1nc2ccccc2c(=O)[nH]1)Nc1ccccc1C(F)(F)F | -2.68 |
| O=C1c2ccccc2C(=O)c2c1cccc2N1CCN(Cc2ccccc2)CC1 | -56.9 |
| OCC1(Cc2cccc(Cl)c2)CCCN(Cc2ccc(F)c(F)c2)C1 (centres unmarked) | -51.2 |
| Cc1cccc(CSCc2ccc(C(=O)NC3CCCC3)o2)c1 | -55.5 |
| COc1ccccc1C(=O)NCC(=O)Nc1ccccc1 | 5.97 |
| O=C(NC1CCC(O)CC1)c1cccc2cccnc12 (centres unmarked) | 7.2 |
| Cc1nc(-c2ccccc2)nn1-c1ccc([N+](=O)[O-])cc1 | -26.2 |
